Data taken from the supplement of paper PMC3150612.
± gives the standard deviation of the averaged measurements.

Tests used:
Drosophila melanogaster [1] = assay: olfactory response index (dipstick assay) (fraction of flies (RI; 1 aversion, 0.5 indifferent, 0 attraction)); higher = stronger aversion to the odorant; settings: odorant concentration: 1% v/v, male
Drosophila melanogaster [2] = assay: as above; settings: odorant concentration: 1% v/v, female
[3] = genotype (tubulin-GAL4 x UAS-RNAi line; control = progenitor): A5
[4] = genotype (tubulin-GAL4 x UAS-RNAi line; control = progenitor): control
[5] = genotype (tubulin-GAL4 x UAS-RNAi line; control = progenitor): obp 18a
[6] = genotype (tubulin-GAL4 x UAS-RNAi line; control = progenitor): obp 22a
[7] = genotype (tubulin-GAL4 x UAS-RNAi line; control = progenitor): obp 28a
[8] = genotype (tubulin-GAL4 x UAS-RNAi line; control = progenitor): obp 56a
[9] = genotype (tubulin-GAL4 x UAS-RNAi line; control = progenitor): obp 56c
[10] = genotype (tubulin-GAL4 x UAS-RNAi line; control = progenitor): obp 56f
[11] = genotype (tubulin-GAL4 x UAS-RNAi line; control = progenitor): obp 57a
[12] = genotype (tubulin-GAL4 x UAS-RNAi line; control = progenitor): obp 57b
[13] = genotype (tubulin-GAL4 x UAS-RNAi line; control = progenitor): obp 58c
[14] = genotype (tubulin-GAL4 x UAS-RNAi line; control = progenitor): obp 59a
[15] = genotype (tubulin-GAL4 x UAS-RNAi line; control = progenitor): obp 83a
[16] = genotype (tubulin-GAL4 x UAS-RNAi line; control = progenitor): obp 83c
[17] = genotype (tubulin-GAL4 x UAS-RNAi line; control = progenitor): obp 93a
[18] = genotype (tubulin-GAL4 x UAS-RNAi line; control = progenitor): obp 99b
[19] = genotype (tubulin-GAL4 x UAS-RNAi line; control = progenitor): obp 56h
[20] = genotype (tubulin-GAL4 x UAS-RNAi line; control = progenitor): obp 58b

Row | Structure (SMILES) | olfactory response index (Drosophila melanogaster [1]; [3]) | olfactory response index (Drosophila melanogaster [1]; [4]) | olfactory response index (Drosophila melanogaster [1]; [5]) | olfactory response index (Drosophila melanogaster [1]; [6]) | olfactory response index (Drosophila melanogaster [1]; [7]) | olfactory response index (Drosophila melanogaster [1]; [8]) | olfactory response index (Drosophila melanogaster [1]; [9]) | olfactory response index (Drosophila melanogaster [1]; [10]) | olfactory response index (Drosophila melanogaster [1]; [11]) | olfactory response index (Drosophila melanogaster [1]; [12]) | olfactory response index (Drosophila melanogaster [1]; [13]) | olfactory response index (Drosophila melanogaster [1]; [14]) | olfactory response index (Drosophila melanogaster [1]; [15]) | olfactory response index (Drosophila melanogaster [1]; [16]) | olfactory response index (Drosophila melanogaster [1]; [17]) | olfactory response index (Drosophila melanogaster [1]; [18]) | olfactory response index (Drosophila melanogaster [1]; [19]) | olfactory response index (Drosophila melanogaster [2]; [3]) | olfactory response index (Drosophila melanogaster [2]; [4]) | olfactory response index (Drosophila melanogaster [2]; [5]) | olfactory response index (Drosophila melanogaster [2]; [6]) | olfactory response index (Drosophila melanogaster [2]; [7]) | olfactory response index (Drosophila melanogaster [2]; [8]) | olfactory response index (Drosophila melanogaster [2]; [9]) | olfactory response index (Drosophila melanogaster [2]; [10]) | olfactory response index (Drosophila melanogaster [2]; [11]) | olfactory response index (Drosophila melanogaster [2]; [12]) | olfactory response index (Drosophila melanogaster [2]; [20]) | olfactory response index (Drosophila melanogaster [2]; [13]) | olfactory response index (Drosophila melanogaster [2]; [14]) | olfactory response index (Drosophila melanogaster [2]; [15]) | olfactory response index (Drosophila melanogaster [2]; [16]) | olfactory response index (Drosophila melanogaster [2]; [17]) | olfactory response index (Drosophila melanogaster [2]; [18]) | olfactory response index (Drosophila melanogaster [2]; [19])
1 | C=C(C)[C@@H]1CC=C(C)C(=O)C1 [(R)-carvone] | 0.627 ± 0.12 | 0.163 ± 0.067 | 0.206 ± 0.16 | 0.34 ± 0.1 | 0.499 ± 0.09 | 0.396 ± 0.16 | 0.158 ± 0.14 | 0.201 ± 0.076 | 0.207 ± 0.1 | 0.378 ± 0.18 | 0.24 ± 0.096 | 0.541 ± 0.14 | 0.422 ± 0.069 | 0.146 ± 0.12 | 0.472 ± 0.21 | 0.233 ± 0.12 | 0.306 ± 0.22 | 0.747 ± 0.074 | 0.712 ± 0.019 | 0.484 ± 0.18 | 0.5 ± 0.16 | 0.662 ± 0.12 | 0.532 ± 0.2 | 0.712 ± 0.2 | 0.616 ± 0.13 | 0.582 ± 0.15 | 0.685 ± 0.13 | 0.622 ± 0.14 | 0.684 ± 0.077 | 0.711 ± 0.059 | 0.535 ± 0.06 | 0.655 ± 0.11 | 0.708 ± 0.16 | 0.676 ± 0.022 | 0.615 ± 0.14
2 | Cc1cnccn1 [2-methylpyrazine] | 0.457 ± 0.04 | 0.104 ± 0.039 | 0.178 ± 0.049 | 0.155 ± 0.17 | 0.085 ± 0.043 | 0.176 ± 0.094 | 0.293 ± 0.15 | 0.151 ± 0.066 | 0.238 ± 0.096 | 0.261 ± 0.04 | 0.116 ± 0.1 | 0.397 ± 0.041 | 0.305 ± 0.16 | 0.218 ± 0.18 | 0.111 ± 0.044 | 0.1 ± 0.087 | 0.233 ± 0.078 | 0.623 ± 0.14 | 0.415 ± 0.074 | 0.358 ± 0.17 | 0.394 ± 0.084 | 0.527 ± 0.068 | 0.318 ± 0.099 | 0.458 ± 0.14 | 0.674 ± 0.013 | 0.532 ± 0.066 | 0.543 ± 0.082 | 0.159 ± 0.054 | 0.304 ± 0.15 | 0.552 ± 0.3 | 0.478 ± 0.062 | 0.431 ± 0.12 | 0.506 ± 0.13 | 0.381 ± 0.059 | 0.393 ± 0.099
3 | C=C(C)[C@H]1CC=C(C)C(=O)C1 [(S)-carvone] | 0.57 ± 0.068 | 0.456 ± 0.062 | 0.22 ± 0.068 | 0.372 ± 0.058 | 0.384 ± 0.14 | 0.142 ± 0.051 | 0.186 ± 0.057 | 0.525 ± 0.15 | 0.277 ± 0.15 | 0.4861 ± 0.0015 | 0.468 ± 0.1 | 0.657 ± 0.13 | 0.304 ± 0.27 | 0.555 ± 0.19 | 0.382 ± 0.14 | 0.171 ± 0.066 | 0.504 ± 0.17 | 0.729 ± 0.063 | 0.65 ± 0.074 | 0.558 ± 0.053 | 0.775 ± 0.06 | 0.651 ± 0.073 | 0.357 ± 0.1 | 0.678 ± 0.2 | 0.676 ± 0.1 | 0.613 ± 0.085 | 0.73 ± 0.15 | 0.49 ± 0.07 | 0.597 ± 0.064 | 0.739 ± 0.031 | 0.589 ± 0.045 | 0.398 ± 0.079 | 0.715 ± 0.056 | 0.468 ± 0.041 | 0.683 ± 0.086
4 | CCC/C=C/C=O [(E)-2-hexenal] | 0.565 ± 0.14 | 0.681 ± 0.13 | 0.494 ± 0.13 | 0.655 ± 0.11 | 0.672 ± 0.07 | 0.763 ± 0.079 | 0.618 ± 0.13 | 0.657 ± 0.065 | 0.555 ± 0.15 | 0.718 ± 0.037 | 0.732 ± 0.052 | 0.666 ± 0.0073 | 0.663 ± 0.1 | 0.67 ± 0.085 | 0.782 ± 0.14 | 0.29 ± 0.16 | 0.55 ± 0.12 | 0.723 ± 0.11 | 0.804 ± 0.15 | 0.724 ± 0.12 | 0.811 ± 0.14 | 0.753 ± 0.051 | 0.892 ± 0.028 | 0.768 ± 0.1 | 0.727 ± 0.076 | 0.843 ± 0.1 | 0.794 ± 0.18 | 0.703 ± 0.057 | 0.715 ± 0.11 | 0.767 ± 0.13 | 0.779 ± 0.088 | 0.837 ± 0.1 | 0.848 ± 0.054 | 0.529 ± 0.24 | 0.665 ± 0.17
